In ChEMBL document CHEMBL3433997, “St. Jude Leishmania screening dataset” (2016):

How the values were obtained:
Format in all cases: functional
[1] = target: Solute carrier family 2, facilitated glucose transporter member 1 (Homo sapiens) (UniProt P11166); assay: ST_JUDE_LEISH: Cytotoxicity at 2uM final concentration against transgenic Leishmania Mexicana promastigotes LmGLUT1 that are glucose transport deficient and complemented with the human glucose transporter GLUT1. Activity is measured by DNA content using SYBR green in vitro
[2] = target: Hexose transporter 1 (Plasmodium falciparum) (UniProt O97467); assay: ST_JUDE_LEISH: Cytotoxicity at 2uM final concentration against transgenic Leishmania Mexicana promastigotes LmPfHT that are glucose transport deficient and complemented with the Plasmodium falciparum hexose transporter. Activity is measured by DNA content using SYBR green in vitro
[3] = target: Glucose transporter (Leishmania mexicana) (UniProt O61059); assay: ST_JUDE_LEISH: Cytotoxicity at 2uM final concentration against transgenic Leishmania Mexicana promastigotes LmGT2 that are glucose transport deficient and complemented with the L. Mexicana glucose transporter 2. Activity is measured by DNA content using SYBR green in vitro

Chain of Solute carrier family 2, facilitated glucose transporter member 1 (Homo sapiens) (P11166 whole entry): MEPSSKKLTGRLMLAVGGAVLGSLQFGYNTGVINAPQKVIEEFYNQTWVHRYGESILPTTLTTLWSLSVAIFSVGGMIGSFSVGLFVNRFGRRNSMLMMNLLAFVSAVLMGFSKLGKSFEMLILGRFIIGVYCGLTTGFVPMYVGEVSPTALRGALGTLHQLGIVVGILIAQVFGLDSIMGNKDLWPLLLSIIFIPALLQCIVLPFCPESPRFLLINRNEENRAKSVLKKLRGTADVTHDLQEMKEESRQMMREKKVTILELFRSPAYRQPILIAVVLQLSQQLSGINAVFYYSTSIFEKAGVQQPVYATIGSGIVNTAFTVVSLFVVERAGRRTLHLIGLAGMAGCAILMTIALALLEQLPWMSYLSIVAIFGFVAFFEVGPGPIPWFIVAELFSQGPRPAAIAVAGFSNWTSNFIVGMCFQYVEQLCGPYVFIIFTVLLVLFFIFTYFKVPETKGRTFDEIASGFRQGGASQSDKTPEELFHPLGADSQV

Row | Structure (SMILES) | inhibition [1] | inhibition [2] | inhibition [3]
1 | Cc1ccc(Oc2cnn(C)c(=O)c2Nc2cccc(C(=O)NCCc3ccccn3)c2)c(C)c1 | 4.16% | 4.25% | 3.26%
2 | O=C(/C=C/c1c(Cl)cccc1Cl)NC1CCC(CN2CCC(Cc3cc4ccccc4[nH]3)CC2)CC1 (stereo unspecified) | 4.15% | 10.2% | 2.31%
3 | Cc1ccc(-c2ccn(Cc3ccc(OCc4ccccc4)cc3)n2)cn1.Cc1ccc(-c2ccnn2Cc2ccc(OCc3ccccc3)cc2)cn1 | 0.13% | 0.76% | 0.25%
4 | CN(C)c1cc(NC(=O)Nc2ccccc2)c2ccccc2n1 | 2.21% | 5.06% | 2.82%
5 | COc1ccc(-c2ccc(NC(=O)c3ccc(C#N)cc3)c(F)c2)cc1CN(C)CCN(C)C | 0.85% | -0.56% | 0.45%
6 | Cc1ccc(NC(C)C(=O)Nc2ccccc2)cc1S(=O)(=O)N1CCCCCC1 (stereo unspecified) | 10.6% | 9.81% | 9.12%
7 | Cc1c(Cn2ncc(N3CC(C)NC(C)C3)c(Cl)c2=O)cccc1NC(=O)Nc1ccc(-c2ccccc2)cc1 (stereo unspecified) | 4.08% | 3.21% | 5.17%
8 | COc1cccc(NC(=O)COc2ccc(C(=O)Nc3nc4ccccc4[nH]3)cc2)c1 | 2.45% | 2.07% | -1.7%
9 | Cc1ccc(NC(=O)c2ccc(CN3CCCN(Cc4cccc(O)c4)CC3)cc2)cc1 | -1.8% | -0.37% | 1.37%
10 | COC(=O)c1noc(C)c1I | 0.86% | 0.08% | 0.59%
11 | O=C(NCCc1ccc(Cl)c(Cl)c1)[C@@H]1CCCN1C(=O)c1ccc(O)c(-c2ccc(Cl)c(Cl)c2)c1 | -1.56% | -0.69% | -1.51%
12 | O=C(Nc1cc(C(F)(F)F)cc(C(F)(F)F)c1)NC(CCCN1CCC2(CC1)OCc1ccccc12)c1ccc(Cl)c(Cl)c1 (stereo unspecified) | 3% | 5.93% | -0.66%
13 | Cc1ccc(Nc2nnc(SCC(=O)Nc3ccc(CN4CCCC4)cc3)s2)cc1 | 0.83% | -0.59% | 0.85%
14 | O=[N+]([O-])c1cccc(CNCC2CCN(Cc3ccc4ccccc4c3)CC2)c1 | 16.5% | 3.55% | 2.23%
15 | CCCC1(C)CSc2ccccc2C(c2ccccc2)N1 (stereo unspecified) | 4.9% | 6.11% | 7.67%
16 | Oc1ccc(CCCNc2nc(NCc3cccc4ccccc34)nc(N3CCCNCC3)n2)cc1 | -0.67% | -0.2% | 1.52%
17 | Nc1ncc(-c2ccc(Cl)c(Cl)c2)c(N)n1 | 0.86% | 1.64% | 0.31%
18 | COc1cccc([C@@H](CC(=O)Nc2cc(C(F)(F)F)ccc2OC)Nc2ccc(C#N)c3ccccc23)c1 | 7.27% | 5.34% | 4.83%
19 | Nc1cc2c(C3CCN(CC4CCN(C(=O)/C=C/c5ccc(Cl)c(Cl)c5)CC4)CC3)c[nH]c2cn1 | 1.83% | 0.67% | -0.09%
20 | Nc1cccc(CNCc2ccc(-c3ccc(-c4nc5cc(F)ccc5[nH]4)s3)cc2)c1 | -2.38% | 0.25% | -1.11%
21 | O=C(Nc1ccc([N+](=O)[O-])cc1O)Nc1ccccc1Oc1ccccc1 | -1.52% | -0.84% | -0.04%

Row | Structure (SMILES) | inhibition [1] | inhibition [2] | inhibition [3]
22 | O=C(Nc1ccccc1)c1c[nH]cn1 | 0.43% | 2.14% | -0.23%
23 | CN(C)c1cccc2c1nc(-c1ccco1)n2CCNCc1ccccc1 | -0.08% | 1.58% | -0.13%
24 | CC(C)(C)OC(=O)NCC(=O)N(Cc1ccccc1)Cc1ccccc1 | 4.96% | 4.38% | 3.73%
25 | CC(C)Cn1c(N)cc(=O)n(C)c1=O | 3.76% | 3.45% | 3.72%
26 | Cc1cc(=NN=Cc2ccc(Cl)cc2)c2ccc(F)cc2[nH]1 | 2.07% | 2.71% | 1.54%
27 | COc1ccc(CNCC(C)(C)c2nc(-c3ccc(Cl)c(O)c3)c(-c3ccncc3)[nH]2)cc1 | 0.93% | 0.9% | -2.74%
28 | N#Cc1ccc(CN2CCCN(Cc3cccc(NC(=O)c4cc5ccccc5s4)c3)CC2)cc1 | -0.46% | -0.58% | -1.54%
29 | O=C(/C=C/c1ccc(C(F)(F)F)cc1)NCCCCCN1CCCN(C(=O)Nc2cccc(Cl)c2)CC1 | -0.19% | -1.13% | 1.47%
30 | COc1ccc(NC(=O)CCNc2cc(C)nc(NCCc3ccc(F)cc3)n2)cc1 | -0.52% | 0.39% | -0.01%
31 | CCOc1ccc(C(=O)Nc2cc(Br)c3c(c2)CNCC3)cc1C(F)(F)F | -0.39% | -2.66% | -2.48%
32 | O=C(Nc1ccc(S(=O)(=O)N2CCCCCC2)cc1)c1cc(-c2ccccc2O)n[nH]1 | 9.89% | 8.12% | 8.68%
33 | COc1cccc(C(=O)NCc2cccs2)c1OCc1ccccc1 | 1.77% | 0.89% | 1.15%
34 | COc1ccc(-c2cnc3ccc(NCc4ccc(S(N)(=O)=O)cc4)nn23)cn1 | 4.78% | 4.83% | 5.05%
35 | COc1ccc2c(OC)c(CNCCCCCCNCc3ccc4cc(OC)ccc4c3OC)ccc2c1 | 106% | 107% | 107%
36 | Cc1ccc(O)cc1C[C@@H]1C(=O)CC[C@@]2(C)[C@H]1CC[C@]2(C)O | -1.27% | 1% | 2.57%
37 | N#Cc1ccc(N2CCN(Cc3cccc(-c4ccc(-c5nc6cc(C(F)(F)F)ccc6[nH]5)cc4)c3)CC2)nc1 | 4.01% | 6.49% | 0.17%
38 | CCCCCCCc1c(C)[nH]c2ccc(F)cc2c1=O | -0.05% | 0.32% | -0.32%
39 | COc1ccc2nc(-c3cc(-c4ccc(NC(C)=O)cc4)cnc3N)[nH]c2c1 | 3.72% | 4.61% | 2.87%
40 | CCOc1c(CCNCCCCNCCc2ccc3ccccc3c2OCC)ccc2ccccc12 | 111% | 112% | 111%
41 | Cc1cc(NC(=O)Nc2ccc3nc(C)oc3c2)c2cc(Cl)ccc2n1 | 3.48% | 2.12% | 1.38%
42 | Cc1cc(=NN=Cc2ccccc2Cl)c2cccc(C)c2[nH]1 | 3.87% | 2.32% | -1.14%
